# Test results reported in article PMC7862700, “An all-to-all approach to the identification of sequence-specific readers for epigenetic DNA modifications on cytosine”.
# Tests used:
# Experiment in all cases: DAPPL (digital affinity profiling via proximity ligation, sequencing); 10 mM Tris-HCl pH 7.5, 50 mM NaCl, 1 mM DTT, 4% glycerol, room temperature, 30 min; GST-TFs on glutathione beads, 16-mer random dsDNA library, 0.1% formaldehyde crosslink after washing; high values mean tight binding
# [1] = target: T1, FLI1 (Homo sapiens, UniProt Q01543 1-452); conditions: protein: recombinant; tags: N-terminal GST; dsDNA, one strand shown
# T1 sequence: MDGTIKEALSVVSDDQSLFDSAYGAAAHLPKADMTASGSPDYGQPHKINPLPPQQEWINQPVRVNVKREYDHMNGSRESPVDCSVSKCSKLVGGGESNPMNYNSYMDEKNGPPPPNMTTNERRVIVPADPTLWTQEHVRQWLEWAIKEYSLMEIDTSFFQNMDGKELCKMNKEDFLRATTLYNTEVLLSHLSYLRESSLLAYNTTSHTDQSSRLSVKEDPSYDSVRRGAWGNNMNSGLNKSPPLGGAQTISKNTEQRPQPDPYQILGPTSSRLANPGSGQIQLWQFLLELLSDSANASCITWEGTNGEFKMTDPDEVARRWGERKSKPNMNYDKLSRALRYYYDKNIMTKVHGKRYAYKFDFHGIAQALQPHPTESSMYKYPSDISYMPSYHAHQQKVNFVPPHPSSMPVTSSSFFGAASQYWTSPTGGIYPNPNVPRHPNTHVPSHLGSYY
# Outline: (§1)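 GST fusions of human transcription factors were expressed in yeast and captured with glutathione beads. Once given DNA barcodes and pooled alongside a tag-only sample, they were incubated for 30 min at room temperature with 200 nmole of a random double-stranded 16-mer DNA library in Tris/NaCl/DTT/glycerol buffer, then washed, crosslinked (0.1% formaldehyde), proximity-ligated, PCR-amplified and sequenced on an Illumina NextSeq500. The binding signal of each hexamer is its read frequency for a factor divided by its frequency for the tag-only sample.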
# [2] = target: T2, ELK1 (Homo sapiens, UniProt P19419 1-428); conditions: protein: recombinant; tags: N-terminal GST; dsDNA, one strand shown
# T2 sequence: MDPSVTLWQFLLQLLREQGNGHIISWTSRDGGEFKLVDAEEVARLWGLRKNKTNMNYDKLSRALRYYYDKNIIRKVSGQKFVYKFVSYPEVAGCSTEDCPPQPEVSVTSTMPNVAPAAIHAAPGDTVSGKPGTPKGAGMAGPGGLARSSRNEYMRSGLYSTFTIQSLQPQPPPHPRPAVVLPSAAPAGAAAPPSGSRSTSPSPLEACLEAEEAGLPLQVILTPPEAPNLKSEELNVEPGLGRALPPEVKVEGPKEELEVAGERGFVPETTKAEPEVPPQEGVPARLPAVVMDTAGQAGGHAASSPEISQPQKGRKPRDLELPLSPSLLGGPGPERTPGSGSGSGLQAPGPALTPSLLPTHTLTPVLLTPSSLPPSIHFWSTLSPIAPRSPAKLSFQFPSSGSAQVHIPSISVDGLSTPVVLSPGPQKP
# Outline: as §1
# [3] = target: T3, GABPA (Homo sapiens, UniProt Q06546 1-454); conditions: protein: recombinant; tags: N-terminal GST; dsDNA, one strand shown
# T3 sequence: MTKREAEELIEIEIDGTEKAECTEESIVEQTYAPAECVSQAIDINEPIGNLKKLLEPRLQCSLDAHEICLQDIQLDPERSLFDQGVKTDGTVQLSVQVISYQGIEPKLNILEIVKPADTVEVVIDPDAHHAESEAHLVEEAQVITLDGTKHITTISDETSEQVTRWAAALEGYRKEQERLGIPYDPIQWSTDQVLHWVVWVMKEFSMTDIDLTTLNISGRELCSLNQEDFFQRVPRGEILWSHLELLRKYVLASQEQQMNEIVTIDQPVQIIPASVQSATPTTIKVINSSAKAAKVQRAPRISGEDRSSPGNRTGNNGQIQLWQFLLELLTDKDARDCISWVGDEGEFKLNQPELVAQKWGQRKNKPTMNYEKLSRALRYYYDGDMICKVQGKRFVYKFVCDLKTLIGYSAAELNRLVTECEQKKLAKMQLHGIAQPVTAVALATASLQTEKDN
# Outline: as §1
# [4] = target: T4, ERG (Homo sapiens, UniProt P11308 1-479); conditions: protein: recombinant; tags: N-terminal GST; dsDNA, one strand shown
# T4 sequence: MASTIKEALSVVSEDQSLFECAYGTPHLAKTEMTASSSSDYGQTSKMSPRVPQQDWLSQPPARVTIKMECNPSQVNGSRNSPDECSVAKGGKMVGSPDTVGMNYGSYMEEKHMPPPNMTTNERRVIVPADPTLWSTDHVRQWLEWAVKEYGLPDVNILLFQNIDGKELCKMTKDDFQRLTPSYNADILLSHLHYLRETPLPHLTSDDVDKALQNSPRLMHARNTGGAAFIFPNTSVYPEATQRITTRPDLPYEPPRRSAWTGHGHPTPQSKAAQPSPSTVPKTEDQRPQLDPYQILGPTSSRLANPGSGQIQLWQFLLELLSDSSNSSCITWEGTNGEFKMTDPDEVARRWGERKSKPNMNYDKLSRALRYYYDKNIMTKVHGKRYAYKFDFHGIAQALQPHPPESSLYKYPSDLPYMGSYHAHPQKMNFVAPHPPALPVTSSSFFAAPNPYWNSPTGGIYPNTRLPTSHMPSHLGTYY
# Outline: as §1
# [5] = target: ELF1 (Homo sapiens, UniProt P32519 1-619); conditions: protein: recombinant; tags: N-terminal GST; dsDNA, one strand shown
# Sequence of ELF1 (P32519 whole entry): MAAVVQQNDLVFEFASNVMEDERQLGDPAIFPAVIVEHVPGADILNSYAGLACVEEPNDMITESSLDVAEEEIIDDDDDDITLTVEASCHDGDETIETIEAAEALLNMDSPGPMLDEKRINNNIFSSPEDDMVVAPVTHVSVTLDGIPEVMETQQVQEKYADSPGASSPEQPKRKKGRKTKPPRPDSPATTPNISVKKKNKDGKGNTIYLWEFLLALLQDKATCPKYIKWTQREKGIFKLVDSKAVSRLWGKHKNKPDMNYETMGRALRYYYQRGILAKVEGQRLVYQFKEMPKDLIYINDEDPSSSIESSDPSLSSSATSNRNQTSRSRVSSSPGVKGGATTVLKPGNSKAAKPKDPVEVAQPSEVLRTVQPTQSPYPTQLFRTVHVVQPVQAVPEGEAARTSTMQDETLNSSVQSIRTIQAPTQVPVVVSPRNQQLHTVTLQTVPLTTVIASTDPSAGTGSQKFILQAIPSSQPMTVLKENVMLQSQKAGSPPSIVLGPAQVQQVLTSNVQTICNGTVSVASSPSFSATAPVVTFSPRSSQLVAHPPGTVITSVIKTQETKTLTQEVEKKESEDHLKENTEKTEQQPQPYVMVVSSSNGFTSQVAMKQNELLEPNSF
# Outline: as §1
# [6] = target: T5, EHF (Homo sapiens, UniProt Q9NZC4 1-300); conditions: protein: recombinant; tags: N-terminal GST; dsDNA, one strand shown
# T5 sequence: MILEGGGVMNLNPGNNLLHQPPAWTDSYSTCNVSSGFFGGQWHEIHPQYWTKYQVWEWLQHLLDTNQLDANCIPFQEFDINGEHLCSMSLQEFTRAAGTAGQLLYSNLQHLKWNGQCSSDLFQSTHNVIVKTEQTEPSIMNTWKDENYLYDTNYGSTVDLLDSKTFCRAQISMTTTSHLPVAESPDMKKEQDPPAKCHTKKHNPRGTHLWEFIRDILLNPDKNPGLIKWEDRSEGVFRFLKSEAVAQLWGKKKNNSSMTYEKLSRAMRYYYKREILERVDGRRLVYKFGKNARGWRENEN
# Outline: as §1
# [7] = target: SPI1 (Homo sapiens, UniProt P17947 1-270); conditions: protein: recombinant; tags: N-terminal GST; dsDNA, one strand shown
# Outline: as §1
# [8] = target: SPIB (Homo sapiens, UniProt Q01892 1-262); conditions: protein: recombinant; tags: N-terminal GST; dsDNA, one strand shown
# Sequence of SPIB (Q01892 whole entry): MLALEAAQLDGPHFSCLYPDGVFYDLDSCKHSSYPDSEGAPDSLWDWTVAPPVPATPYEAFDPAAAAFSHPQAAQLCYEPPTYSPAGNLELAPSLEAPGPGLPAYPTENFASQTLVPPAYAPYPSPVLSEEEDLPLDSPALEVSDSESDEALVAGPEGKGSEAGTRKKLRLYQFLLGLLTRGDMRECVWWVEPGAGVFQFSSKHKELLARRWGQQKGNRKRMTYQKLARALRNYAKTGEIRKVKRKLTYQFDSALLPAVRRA
# Outline: as §1
# [9] = target: T6, ELK3 (Homo sapiens, UniProt P41970 1-407); conditions: protein: recombinant; tags: N-terminal GST; dsDNA, one strand shown
# T6 sequence: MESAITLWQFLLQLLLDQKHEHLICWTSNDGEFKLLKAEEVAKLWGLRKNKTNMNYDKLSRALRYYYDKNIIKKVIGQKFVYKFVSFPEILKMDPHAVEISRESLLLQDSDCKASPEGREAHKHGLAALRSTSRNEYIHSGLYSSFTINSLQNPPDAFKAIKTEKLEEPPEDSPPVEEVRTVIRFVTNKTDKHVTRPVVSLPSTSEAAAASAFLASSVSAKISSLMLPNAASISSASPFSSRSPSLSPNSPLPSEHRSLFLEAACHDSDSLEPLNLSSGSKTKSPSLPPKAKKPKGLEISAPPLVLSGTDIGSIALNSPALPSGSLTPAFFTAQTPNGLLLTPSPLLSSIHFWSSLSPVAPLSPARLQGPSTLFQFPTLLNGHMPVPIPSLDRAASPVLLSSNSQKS
# Outline: as §1
# [10] = target: T7, FEV (Homo sapiens, UniProt Q99581 1-238); conditions: protein: recombinant; tags: N-terminal GST; dsDNA, one strand shown
# T7 sequence: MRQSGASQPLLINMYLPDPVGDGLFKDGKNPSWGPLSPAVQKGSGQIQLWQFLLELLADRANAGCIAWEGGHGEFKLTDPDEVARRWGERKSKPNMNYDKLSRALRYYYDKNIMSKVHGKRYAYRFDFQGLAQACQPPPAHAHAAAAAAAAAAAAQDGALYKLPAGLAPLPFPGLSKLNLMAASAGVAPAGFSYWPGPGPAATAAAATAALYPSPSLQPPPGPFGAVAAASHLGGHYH
# Outline: as §1
# [11] = target: ETV5 (Homo sapiens, UniProt P41161 1-510); conditions: protein: recombinant; tags: N-terminal GST; dsDNA, one strand shown
# Sequence of ETV5 (P41161 whole entry): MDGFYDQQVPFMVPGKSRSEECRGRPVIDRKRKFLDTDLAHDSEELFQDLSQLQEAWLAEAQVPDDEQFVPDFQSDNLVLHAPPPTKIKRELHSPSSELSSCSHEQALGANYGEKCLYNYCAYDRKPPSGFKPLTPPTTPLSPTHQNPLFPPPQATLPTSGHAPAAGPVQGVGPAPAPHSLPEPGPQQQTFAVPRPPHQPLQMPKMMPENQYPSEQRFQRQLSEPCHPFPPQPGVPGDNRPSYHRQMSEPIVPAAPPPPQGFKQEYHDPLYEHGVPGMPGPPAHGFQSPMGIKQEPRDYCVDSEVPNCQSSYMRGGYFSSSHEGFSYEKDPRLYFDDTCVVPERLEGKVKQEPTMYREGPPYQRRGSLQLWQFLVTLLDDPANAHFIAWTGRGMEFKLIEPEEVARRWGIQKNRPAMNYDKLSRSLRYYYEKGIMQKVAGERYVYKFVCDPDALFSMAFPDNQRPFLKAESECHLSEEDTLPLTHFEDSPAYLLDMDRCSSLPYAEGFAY
# Outline: as §1
# [12] = target: HSF1 (Homo sapiens, UniProt Q00613 1-529); conditions: protein: recombinant; tags: N-terminal GST; chain copies: 3; dsDNA, one strand shown
# Sequence of HSF1 (Q00613 whole entry): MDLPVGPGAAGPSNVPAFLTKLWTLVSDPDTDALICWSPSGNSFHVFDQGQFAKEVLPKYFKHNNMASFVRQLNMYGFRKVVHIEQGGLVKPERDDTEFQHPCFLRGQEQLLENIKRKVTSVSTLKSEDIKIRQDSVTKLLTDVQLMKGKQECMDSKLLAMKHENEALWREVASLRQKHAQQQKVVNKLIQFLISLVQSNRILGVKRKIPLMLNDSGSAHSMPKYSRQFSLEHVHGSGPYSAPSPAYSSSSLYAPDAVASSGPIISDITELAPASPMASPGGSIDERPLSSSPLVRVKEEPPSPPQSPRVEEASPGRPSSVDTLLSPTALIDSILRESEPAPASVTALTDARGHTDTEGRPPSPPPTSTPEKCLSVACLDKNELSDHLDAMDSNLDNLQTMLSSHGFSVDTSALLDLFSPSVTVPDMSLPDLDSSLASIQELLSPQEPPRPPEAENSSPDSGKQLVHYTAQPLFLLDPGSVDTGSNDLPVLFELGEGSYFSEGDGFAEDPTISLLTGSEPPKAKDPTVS
# Outline: as §1
# [13] = target: T8, SPIC (Homo sapiens, UniProt Q8N5J4 1-248); conditions: protein: recombinant; tags: N-terminal GST; dsDNA, one strand shown
# T8 sequence: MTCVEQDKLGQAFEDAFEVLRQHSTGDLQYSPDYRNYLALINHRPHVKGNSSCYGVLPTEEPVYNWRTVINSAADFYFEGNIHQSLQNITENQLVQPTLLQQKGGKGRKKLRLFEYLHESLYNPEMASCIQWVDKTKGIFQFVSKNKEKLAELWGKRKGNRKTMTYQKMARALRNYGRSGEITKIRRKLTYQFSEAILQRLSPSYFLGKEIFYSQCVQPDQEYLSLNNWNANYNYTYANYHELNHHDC
# Outline: as §1
# [14] = target: ELF4 (Homo sapiens, UniProt Q99607 1-663); conditions: protein: recombinant; tags: N-terminal GST; dsDNA, one strand shown
# Sequence of ELF4 (Q99607 whole entry): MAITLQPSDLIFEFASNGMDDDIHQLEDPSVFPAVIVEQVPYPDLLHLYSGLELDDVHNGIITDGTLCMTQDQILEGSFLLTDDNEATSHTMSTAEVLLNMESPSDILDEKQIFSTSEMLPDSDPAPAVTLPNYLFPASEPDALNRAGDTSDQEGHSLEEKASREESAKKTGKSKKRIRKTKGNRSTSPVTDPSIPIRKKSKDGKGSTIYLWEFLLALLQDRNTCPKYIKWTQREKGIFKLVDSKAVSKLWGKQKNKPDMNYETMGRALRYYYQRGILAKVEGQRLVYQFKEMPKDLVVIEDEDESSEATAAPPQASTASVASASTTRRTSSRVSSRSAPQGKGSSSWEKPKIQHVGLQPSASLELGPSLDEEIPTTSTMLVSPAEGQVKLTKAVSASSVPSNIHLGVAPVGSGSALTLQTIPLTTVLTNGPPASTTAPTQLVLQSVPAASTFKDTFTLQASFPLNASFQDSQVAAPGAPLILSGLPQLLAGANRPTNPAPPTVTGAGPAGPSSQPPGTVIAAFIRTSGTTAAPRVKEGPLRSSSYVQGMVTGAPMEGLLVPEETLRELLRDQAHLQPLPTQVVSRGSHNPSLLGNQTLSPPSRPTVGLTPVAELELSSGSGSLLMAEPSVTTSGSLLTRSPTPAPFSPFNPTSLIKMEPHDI
# Outline: as §1
# [15] = target: T9, ELK4 (Homo sapiens, UniProt P28324-2 1-405); conditions: protein: recombinant; tags: N-terminal GST; dsDNA, one strand shown
# T9 sequence: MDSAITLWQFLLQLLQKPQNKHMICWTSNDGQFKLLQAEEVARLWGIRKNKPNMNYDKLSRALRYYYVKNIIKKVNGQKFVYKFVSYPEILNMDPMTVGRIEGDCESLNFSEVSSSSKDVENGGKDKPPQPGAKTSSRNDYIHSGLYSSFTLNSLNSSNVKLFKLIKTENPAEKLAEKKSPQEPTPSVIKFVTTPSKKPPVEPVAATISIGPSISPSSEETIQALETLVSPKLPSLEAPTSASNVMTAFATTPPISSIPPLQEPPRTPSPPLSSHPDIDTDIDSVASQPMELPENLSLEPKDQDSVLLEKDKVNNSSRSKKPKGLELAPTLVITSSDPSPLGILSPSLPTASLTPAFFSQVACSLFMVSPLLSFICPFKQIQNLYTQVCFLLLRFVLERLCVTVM
# Outline: as §1
# [16] = target: T10, ETV2 (Homo sapiens, UniProt O00321 1-342); conditions: protein: recombinant; tags: N-terminal GST; dsDNA, one strand shown
# T10 sequence: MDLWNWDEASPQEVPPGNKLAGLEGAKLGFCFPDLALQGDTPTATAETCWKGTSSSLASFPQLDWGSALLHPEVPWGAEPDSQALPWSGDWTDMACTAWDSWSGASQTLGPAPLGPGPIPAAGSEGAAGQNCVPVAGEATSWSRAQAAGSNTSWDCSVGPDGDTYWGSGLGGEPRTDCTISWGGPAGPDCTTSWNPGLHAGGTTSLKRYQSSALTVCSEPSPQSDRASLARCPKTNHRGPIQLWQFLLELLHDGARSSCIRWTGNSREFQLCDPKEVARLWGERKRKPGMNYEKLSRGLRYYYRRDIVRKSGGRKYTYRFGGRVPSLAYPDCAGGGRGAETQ
# Outline: as §1
# [17] = target: T11, ELF3 (Homo sapiens, UniProt P78545 1-371); conditions: protein: recombinant; tags: N-terminal GST; dsDNA, one strand shown
# T11 sequence: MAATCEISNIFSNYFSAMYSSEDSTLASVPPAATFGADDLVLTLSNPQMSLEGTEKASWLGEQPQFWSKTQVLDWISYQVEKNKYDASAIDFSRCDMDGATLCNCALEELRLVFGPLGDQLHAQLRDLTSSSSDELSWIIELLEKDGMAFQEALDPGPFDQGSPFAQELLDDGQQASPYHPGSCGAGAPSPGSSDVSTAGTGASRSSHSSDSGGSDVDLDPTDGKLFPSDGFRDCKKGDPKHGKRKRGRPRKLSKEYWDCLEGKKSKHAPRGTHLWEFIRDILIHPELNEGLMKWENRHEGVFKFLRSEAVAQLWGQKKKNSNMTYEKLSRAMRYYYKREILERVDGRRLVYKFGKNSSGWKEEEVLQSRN
# Outline: as §1
# [18] = target: CRX (Homo sapiens, UniProt O43186 1-299); conditions: protein: recombinant; tags: N-terminal GST; dsDNA, one strand shown
# Sequence of CRX (O43186 whole entry): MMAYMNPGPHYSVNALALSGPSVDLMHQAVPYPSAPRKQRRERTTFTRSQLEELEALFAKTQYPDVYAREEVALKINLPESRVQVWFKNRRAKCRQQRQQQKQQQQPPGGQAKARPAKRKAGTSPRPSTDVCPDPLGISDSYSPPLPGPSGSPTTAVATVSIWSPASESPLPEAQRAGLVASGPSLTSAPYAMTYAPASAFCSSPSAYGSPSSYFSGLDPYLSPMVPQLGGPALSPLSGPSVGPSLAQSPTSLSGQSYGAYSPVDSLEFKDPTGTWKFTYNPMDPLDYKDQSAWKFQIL
# Outline: as §1
# [19] = target: ETV1 (Homo sapiens, UniProt P50549 1-477); conditions: protein: recombinant; tags: N-terminal GST; dsDNA, one strand shown
# Sequence of ETV1 (P50549 whole entry): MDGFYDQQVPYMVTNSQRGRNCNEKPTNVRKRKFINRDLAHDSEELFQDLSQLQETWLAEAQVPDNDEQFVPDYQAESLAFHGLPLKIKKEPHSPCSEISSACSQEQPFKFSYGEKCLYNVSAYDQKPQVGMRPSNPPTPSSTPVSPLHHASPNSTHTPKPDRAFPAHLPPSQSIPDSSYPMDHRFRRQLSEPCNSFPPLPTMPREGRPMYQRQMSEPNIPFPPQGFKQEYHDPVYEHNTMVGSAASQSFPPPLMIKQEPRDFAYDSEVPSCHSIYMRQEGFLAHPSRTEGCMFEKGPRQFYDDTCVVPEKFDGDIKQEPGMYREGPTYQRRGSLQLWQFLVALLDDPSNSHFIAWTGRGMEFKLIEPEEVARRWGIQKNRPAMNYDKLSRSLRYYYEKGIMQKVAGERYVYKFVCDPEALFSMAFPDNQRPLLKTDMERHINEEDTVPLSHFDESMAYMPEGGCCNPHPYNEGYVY
# Outline: as §1
sequence,measurement,setting,value
CTATCC,binding signal,[1],"1.45 fold enrichment (6-mer frequency, TF over GST control)"
same,binding signal,[2],"1.4 fold enrichment (6-mer frequency, TF over GST control)"
same,binding signal,[3],"1.29 fold enrichment (6-mer frequency, TF over GST control)"
same,binding signal,[4],"1.34 fold enrichment (6-mer frequency, TF over GST control)"
same,binding signal,[5],"1.38 fold enrichment (6-mer frequency, TF over GST control)"
same,binding signal,[6],"1.29 fold enrichment (6-mer frequency, TF over GST control)"
same,binding signal,[7],"1.28 fold enrichment (6-mer frequency, TF over GST control)"
same,binding signal,[8],"1.4 fold enrichment (6-mer frequency, TF over GST control)"
same,binding signal,[9],"1.48 fold enrichment (6-mer frequency, TF over GST control)"
same,binding signal,[10],"1.39 fold enrichment (6-mer frequency, TF over GST control)"
same,binding signal,[11],"1.49 fold enrichment (6-mer frequency, TF over GST control)"
same,binding signal,[12],"1.25 fold enrichment (6-mer frequency, TF over GST control)"
same,binding signal,[13],"1.36 fold enrichment (6-mer frequency, TF over GST control)"
same,binding signal,[14],"1.34 fold enrichment (6-mer frequency, TF over GST control)"
same,binding signal,[15],"1.56 fold enrichment (6-mer frequency, TF over GST control)"
same,binding signal,[16],"1.49 fold enrichment (6-mer frequency, TF over GST control)"
same,binding signal,[17],"1.31 fold enrichment (6-mer frequency, TF over GST control)"
same,binding signal,[18],"1.31 fold enrichment (6-mer frequency, TF over GST control)"
same,binding signal,[19],"1.36 fold enrichment (6-mer frequency, TF over GST control)"
